Assay results: PubChem BioAssay (NCATS)
Inconclusive results are not listed. Activity calls are given as the source filed them. Calls come from the whole dose curve; as a rule, active = well fitted curve in the direction sought with a large enough effect; inconclusive = small, poorly fitted or top-dose-only effect, or another doubt; inactive = no such curve, though single readings can be large; an effect the other way counts as inactive or inconclusive. Where a SMILES comes first, the peptide text is derived from it.

Experiments:
[1] = biological target: Glutathione peroxidase 1 (Homo sapiens) (UniProt P07203); assay: Primary qHTS Assay for Inhibitors of Recombinant Selenoprotein Glutathione Peroxidase 1 (GPX1) (AID 1845191); note: nearly all actives have a fitted effect of over 65% in size; for activity, negative = inhibition: % is set by controls: 0 for no effect and ±100 for the full control effect
Chain of Glutathione peroxidase 1 (Homo sapiens) (P07203 whole entry, looked up): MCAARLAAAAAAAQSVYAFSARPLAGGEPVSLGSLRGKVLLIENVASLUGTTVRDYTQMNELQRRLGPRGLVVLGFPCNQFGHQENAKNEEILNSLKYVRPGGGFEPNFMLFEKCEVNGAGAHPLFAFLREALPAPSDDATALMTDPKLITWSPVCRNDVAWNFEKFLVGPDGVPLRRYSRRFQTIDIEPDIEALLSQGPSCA
In short: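 GR-coupled readout: NADPH consumption tracked by fluorescence, ex 340/em 450 nm, at t=0 and after 15 min at RT. Final mix 10 nM GPX1, 1 mM GSH, 0.5 mM CHP, 0.5 mM NADPH, 100 nM GR, 0.01% BSA, following 30 min enzyme–compound preincubation.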

[2] = biological target: Phospholipid hydroperoxide glutathione peroxidase GPX4 (Homo sapiens) (UniProt P36969); assay: Primary qHTS Assay for Inhibitors of Recombinant Selenoprotein Glutathione Peroxidase 4 (GPX4) (AID 1845192); note: nearly all actives have a fitted effect of over 65% in size; for activity change, negative = inhibition: series mostly up to about 50 µM; % is set by controls: 0 for no effect and ±100 for the full control effect
Chain of Phospholipid hydroperoxide glutathione peroxidase GPX4 (Homo sapiens) (P36969 whole entry, looked up): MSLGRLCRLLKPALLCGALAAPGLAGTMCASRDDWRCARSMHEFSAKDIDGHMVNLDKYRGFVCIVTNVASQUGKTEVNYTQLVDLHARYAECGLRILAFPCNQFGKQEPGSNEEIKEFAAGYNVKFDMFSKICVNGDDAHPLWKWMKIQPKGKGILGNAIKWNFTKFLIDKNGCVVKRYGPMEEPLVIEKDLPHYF
In short: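 Steps: GPX4 plus compound, 30 min RT; add GR/GSH/NADPH master mix; start with cumene hydroperoxide; read 340/450 nm fluorescence at 0 and 15 min. Finals were 200 nM GPX4, 1 mM GSH, 0.5 mM CHP, 0.5 mM NADPH, 100 nM GR.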

[3] = biological target: Luciferin 4-monooxygenase (Photinus pyralis) (UniProt P08659); assay: Primary firefly luciferase (FLuc) qHTS assay for identification of artifact compounds. (AID 1845220); note: nearly all actives have a fitted effect of over 60% in size;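 for activity change, negative = inhibition: series mostly up to about 54 µM; plate controls were DMSO vehicle for no effect and no enzyme for full effect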
In short: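 D-luciferin and ATP (10 uM each, final) in Tris acetate buffer pH 7.6 were incubated with compounds for 15 min at room temperature. The reaction was started with 10 nM Photinus pyralis luciferase and luminescence read after 5 min. Percent inhibition was fitted to a 4-parameter Hill equation.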

[4] = Primary fluorescence-based thiol-reactive (MSTI) qHTS assay for identification of artifact compounds. (AID 1845221); note: nearly all actives have a fitted effect of over 65% in size; note: potency is the fitted concentration of half-maximal effect;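 for activity change, negative = thiol reactive: series mostly up to about 54 µM; thiol-reactive compounds lower the probe fluorescence signal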
In short: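 Curve-fitted percent inhibition (4-parameter Hill) derived from fluorescence, Ex 525/Em 598 nm, scaled with Acetyl-MSTI and MSTI; 1 h incubation at room temperature.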

[5] = tested on: Nanoluciferase (engineered Oplophorus gracilirostris luciferase); assay: Primary Nanoluciferase (NLuc) qHTS assay for identification of artifact compounds. (AID 1845222);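 note: series mostly up to about 54 µM; 0% = DMSO and -100% = no enzyme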
In short: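 Diluted conditioned medium from NLuc-expressing S16 cells treated with compounds for 15 min at room temperature, then Nano-Glo substrate added; luminescence read after 5 min. Percent inhibition versus no-enzyme and DMSO controls fitted to 4-parameter Hill equation.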

C=C1CC/C=C(/CO)C(=O)C[C@@H]2[C@@H]1CC2(C)C
inactive: Potency [1] | Potency [2] | Potency [3] | Potency [4] | Potency [5]

COc1cc([C@H]2OC[C@@H]3[C@@H](c4ccc(O[C@@H]5O[C@H](CO)[C@@H](O)[C@H](O)[C@H]5O)c(OC)c4)OC[C@]23O)ccc1O
inactive: Potency [1] | Potency [2] | Potency [3] | Potency [4] | Potency [5]

CN(C)C/C=C/C(=O)Nc1ccc(C(=O)Nc2cccc(Nc3ncc(Cl)c(-c4c[nH]c5ccccc45)n3)c2)cc1
inactive: Potency [1] | Potency [2] | Potency [3] | Potency [4] | Potency [5]

C=CC1(C)CC(OC(=O)C(=C)C(O)COC(C)=O)C(C(=C)C(=O)OC)C(O)C1C(=C)CO (stereo not given)
inactive: Potency [1] | Potency [2] | Potency [3] | Potency [4] | Potency [5]

COc1c2c(c(C)c3c1C(=O)OC3)O[C@@]1(C)C[C@@H](O)[C@]34O[C@](OC)(CC[C@]3(C)[C@H]1C2)OC4(C)C
inactive: Potency [1] | Potency [2] | Potency [3] | Potency [4] | Potency [5]

C=C1CCC2(OC1)OC1CC3C4CC=C5CC(O)CC(O[C@@H]6OC[C@@H](O)[C@H](O)[C@H]6O)C5(C)C4CCC3(C)C1(O)C2C (stereo not given in full)
inactive: Potency [1] | Potency [2] | Potency [3] | Potency [4] | Potency [5]

C=CC1C(O[C@@H]2O[C@H](CO)[C@@H](O)[C@H](O)[C@H]2O)OC=C(C(=O)OC)C1CC(=O)O (stereo not given in full)
inactive: Potency [1] | Potency [2] | Potency [3] | Potency [4] | Potency [5]

CC1(C)CC2C3=CCC4C5(C)CCC(OC6OC(CO)C(O)C(OC7OC(CO)C(O)C(OC8OC(CO)C(O)C(OC9OC(COC%10OC(CO)C(O)C(O)C%10O)C(O)C(O)C9O)C8O)C7O)C6O)C(C)(C)C5CCC4(C)C3(C)CCC2(C(=O)O)CC1O (stereo not given)
inactive: activity, negative = inhibition [1] -11.7% [at 9.52 µM] | outcome [2] inactive [at 9.73 µM] | activity change, negative = inhibition [3] -5.47% [at 11.6 µM] | activity change, negative = thiol reactive [4] 31.3% [at 11.5 µM] | activity, negative = inhibition [5] 0.268% [at 11.6 µM]

C=C1CC2[C@]3(C)C(=C(O)C(=O)[C@@]2(C)[C@]2(C(=O)OC)C(=O)C(C)OC(=O)[C@@]12C)C(C)(C)C(=O)CC3O (stereo not given in full)
inactive: Potency [1] | Potency [2] | Potency [3] | Potency [4] | Potency [5]

C[C@H]1CN(C[C@H](Cc2ccccc2)C(=O)NCC(=O)O)CC[C@@]1(C)c1cccc(O)c1
inactive: Potency [1] | Potency [2] | Potency [3] | Potency [4] | Potency [5]

CC1(C)CCC(C)(C)c2cc([C@@H](O)C(=O)Nc3ccc(C(=O)O)cc3F)ccc21
inactive: Potency [1] | Potency [2] | Potency [3] | Potency [4] | Potency [5]

CC(CCC1(O)OC2CC3C4CCC5CC(O[C@@H]6O[C@H](CO)[C@@H](O)[C@H](O)[C@H]6O[C@@H]6OC[C@@H](O)[C@H](O)[C@H]6O)C(O)CC5(C)C4CCC3(C)C2C1C)CO[C@@H]1O[C@H](CO)[C@@H](O)[C@H](O)[C@H]1O (stereo not given in full)
inactive: Potency [1] | Potency [2] | activity change, negative = inhibition [3] 1.24% [at 11.6 µM] | activity change, negative = thiol reactive [4] -13.7% [at 11.5 µM] | activity, negative = inhibition [5] 4.39% [at 11.6 µM]

COCC(=O)N1CCc2cc(-c3csc(NC(=O)c4cc(OC)cc(OC)c4)n3)ccc21
inactive: Potency [1] | Potency [2] | Potency [3] | Potency [4] | Potency [5]

CC1(C)CCCC2(C)C1C(O)C=C(CO)C2(O)C(=O)O (stereo not given)
inactive: Potency [1] | Potency [2] | Potency [3] | Potency [4] | Potency [5]

OCc1ccccc1O[C@@H]1O[C@H](CO)[C@@H](O)[C@H](O)[C@H]1O
active: Potency [4] 23.8 µM
inactive: Potency [1] | Potency [2] | Potency [3] | Potency [5]

CC(C)NC[C@H](O)COc1ccc(CCOCC2CC2)cc1
inactive: Potency [1] | Potency [2] | Potency [3] | Potency [4] | Potency [5]

O=C(/C=C/c1ccc(O)cc1)OC[C@]12O[C@H]1[C@@H](O)[C@@H]1C=CO[C@@H](O[C@@H]3O[C@H](CO)[C@@H](O)[C@H](O)[C@H]3O)[C@@H]12
inactive: Potency [1] | Potency [2] | Potency [3] | Potency [4] | Potency [5]

CO[C@@]12CC3[C@@H]([C@@H](O)[C@@H](OC(C)=O)C4[C@](C)(COC(C)=O)CCC[C@]34C)[C@@H](C)C1=CC(=O)O2 (stereo not given in full)
inactive: Potency [1] | Potency [2] | Potency [3] | Potency [4] | Potency [5]

C/C=C/C=C/C=C/C(=O)O[C@@H]1[C@@H](OC)C2=C(C(=O)N(C(C)C(=O)O)C2)[C@@]2(C)CCCC(C)(C)[C@H]12 (stereo not given in full)
inactive: Potency [1] | Potency [2] | Potency [3] | Potency [4] | Potency [5]

CC[C@H]1OC(=O)C[C@@H](O)[C@H](C)[C@@H](O[C@@H]2O[C@H](C)[C@@H](O)[C@H](N(C)C)[C@H]2O)[C@@H](CCN2C[C@H](C)C[C@H](C)C2)C[C@@H](C)C(=O)/C=C/C(C)=C/[C@@H]1CO[C@@H]1O[C@H](C)[C@@H](O)[C@@H](OC)[C@H]1OC
inactive: Potency [1] | Potency [2] | Potency [3] | Potency [4] | Potency [5]

O=C(NCc1ccc(OC(F)(F)F)cc1)C1c2ccccc2C(=O)N1C1CCOCC1 (stereo not given)
inactive: Potency [1] | Potency [2] | Potency [3] | Potency [4] | Potency [5]

C=C1C(OC(C)=O)C(=O)C2C(C)(C)C(OC(C)=O)CCC2(C)C1CC(OC(C)=O)/C(C)=C/COC(C)=O (stereo not given)
inactive: Potency [1] | Potency [2] | Potency [3] | Potency [4] | Potency [5]

Cc1nc2c(-c3cnc(N)nc3)nc(N3CCOCC3)nc2n1C(C)C
inactive: Potency [1] | Potency [2] | Potency [3] | Potency [4] | Potency [5]

COC(=O)c1cc(CN2CCN(C(=N)N)CC2)cc(C(=O)N2CCN(C(=O)c3ccc(C(=N)N)cc3)CC2)c1
inactive: Potency [1] | Potency [2] | Potency [3] | Potency [4] | Potency [5]

C[C@]12CCC[C@](C)(C(=O)O)C1CCC13C=C(CO)C(CCC12)C3 (stereo not given in full)
inactive: Potency [1] | Potency [2] | Potency [3] | Potency [4] | Potency [5]

CC1NC(=O)CNC(=O)C(C(C)C)NC(=O)C2CCCN2C(=O)C(C(C)C)NC(=O)C(Cc2c[nH]c3ccccc23)NC1=O (stereo not given) (cyclo(GAWVPV); configuration not given here)
inactive: Potency [1] | Potency [2] | Potency [3] | Potency [4] | Potency [5]

C/C=C/C1=CC2=CC(=O)C(C)(O)C(OC(=O)c3c(C)cc(O)cc3O)C2CO1 (stereo not given)
inactive: Potency [1] | Potency [2] | Potency [3] | Potency [4] | Potency [5]

C=C(C)C1CC2(CO)C(=CC1=O)CCC(O)C2C (stereo not given)
inactive: Potency [1] | Potency [2] | Potency [3] | Potency [4] | Potency [5]

CCOC(=O)Nc1nc2ccccc2[nH]1
inactive: Potency [1] | Potency [2] | Potency [3] | Potency [4] | Potency [5]

C=CC(C)(C)O[C@@H]1O[C@H](CO[C@@H]2OC[C@](O)(CO)[C@H]2O)[C@@H](O)[C@H](O)[C@H]1O
inactive: Potency [1] | Potency [2] | Potency [3] | Potency [4] | Potency [5]

CC(=O)O[C@@H]1[C@H]2[C@@H](OC(=O)c3ccccc3)[C@@H](C)C[C@]2(O)[C@H](OC(C)=O)[C@@]2(C)[C@@H]3CC(C)(C)C(=O)[C@]3(OC(C)=O)C[C@@]12C
inactive: Potency [1] | Potency [2] | Potency [3] | Potency [4] | Potency [5]

C=C/C=C/[C@@H]1OC[C@H](/C=C/C=C/C)[C@H]1O
inactive: Potency [1] | Potency [2] | Potency [3] | Potency [4] | Potency [5]

CCOC(=O)c1ccnc(CNCC(=O)N(CC)CCN(C)C)c1
inactive: Potency [1] | Potency [2] | Potency [3] | Potency [4] | Potency [5]

C[C@]12C=CC(=O)C=C1CC[C@@H]1[C@@H]2[C@@H](O)C[C@@]2(C)[C@H]1CC[C@]2(O)C(=O)COC(=O)CCC(=O)O
inactive: Potency [1] | Potency [2] | Potency [3] | Potency [4] | Potency [5]

COc1cc(/C=C/C(=O)OC2CC3CCC2(C)C3(C)C)ccc1O (stereo not given)
inactive: Potency [1] | Potency [2] | Potency [3] | Potency [4] | Potency [5]

COc1ccc(C)c2sc(NC(=O)c3ccncc3)nc12
inactive: Potency [1] | Potency [2] | Potency [3] | Potency [4] | Potency [5]

O=C(O)C[C@H]1CCC(=O)[C@@H]1C/C=C\CCOC1OC(CO)C(O)C(O)C1O (stereo not given in full)
active: Potency [4] 7.36 µM
inactive: Potency [1] | Potency [2] | Potency [3] | Potency [5]

O=C(/C=C/c1ccc(O)cc1)OCC1=C[C@@H](O)[C@@H]2C=CO[C@@H](O[C@@H]3O[C@H](CO)[C@@H](O)[C@H](O)[C@H]3O)[C@H]12
active: Potency [4] 5.82 µM
inactive: Potency [1] | Potency [2] | Potency [3] | Potency [5]

CCCC(N[C@@H](C)C(=O)N1[C@H](C(=O)O)C[C@@H]2CCCC[C@@H]21)C(=O)OCC (stereo not given in full)
inactive: Potency [1] | Potency [2] | Potency [3] | Potency [4] | Potency [5]

COc1cc(/C=C/C(=O)OC2[C@H](O)CC(O)(C(=O)O)C[C@H]2O)ccc1O (stereo not given in full)
inactive: Potency [1] | Potency [2] | Potency [3] | Potency [4] | Potency [5]

CC1CCC2(C(=O)OC3OC(COC4OC(CO)C(O)C(O)C4O)C(O)C(O)C3O)CCC3(C)C(=CCC4C5(C)CCC(O)C(C)(C(=O)O)C5CCC43C)C2C1(C)O (stereo not given)
inactive: Potency [1] | Potency [2] | activity change, negative = inhibition [3] -4.02% [at 11.6 µM] | activity change, negative = thiol reactive [4] 18.5% [at 11.5 µM] | activity, negative = inhibition [5] 3.18% [at 11.6 µM]

N[C@@H](CC(=O)N1CCn2c(nnc2C(F)(F)F)C1)Cc1[nH]nc2c(F)c(F)ccc12
inactive: Potency [1] | Potency [2] | Potency [3] | Potency [4] | Potency [5]

CC1(C)CC[C@]2(C(=O)O)CC[C@]3(C)C(=CCC4[C@@]5(C)CC[C@H](O[C@@H]6O[C@H](C(=O)O)[C@@H](O)[C@H](O)[C@H]6O)C(C)(CO)C5CC[C@]43C)C2C1 (stereo not given in full)
inactive: Potency [1] | Potency [2] | Potency [3] | Potency [4] | Potency [5]

C=CCc1ccc(O[C@@H]2O[C@H](CO[C@@H]3O[C@H](CO)[C@@H](O)[C@H](O)[C@H]3O)[C@@H](O)[C@H](O)[C@H]2O)c(O)c1
inactive: Potency [1] | Potency [2] | Potency [3] | Potency [4] | Potency [5]

CC(C)c1ccc(CC(=O)N2CCC[C@@H](c3cccc(OC(C)(C)C(=O)O)c3)C2)cc1
inactive: Potency [1] | Potency [2] | Potency [3] | Potency [4] | Potency [5]
